# Source: PubChem (National Center for Advancing Translational Sciences (NCATS))
# Hits are enriched below; roughly 13% of the tested compounds scored in any of these assays.
# Pf growth 48h – inhibits P. falciparum growth in the first generation, 48 h | hit rate 5.9% among 310,000 | P. falciparum luciferase growth in erythrocytes, 48 h | Potency, µM (doses to about 28.7 µM), inactives show top-dose activity change, negative = inhibition, actives largely listed as inhibitors | AID 504832; further: potency means the concentration at half of the fitted maximal effect
#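 Growth was read as firefly luciferase luminescence after a 48 h, 37 C, 5% CO2 exposure of compounds to reporter-bearing P. falciparum cultures (0.1% parasitemia, 2% hematocrit final) in Albumax-supplemented RPMI 1640.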
# Pf growth 96h – P. falciparum growth inhibition at 96 hours | P. falciparum luciferase reporter growth, 96 h | Potency, µM (doses to about 28.7 µM), without a hit: at the highest dose activity change, negative = inhibition, hits mostly inhibitors | hit rate 6.9% among 320,000 | AID 504834; further: potency means the concentration at half of the fitted maximal effect
#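 Two-generation exposure (96 h) targets delayed-death phenotype. Reporter parasites carrying integrated firefly luciferase, in red cells at 2% hematocrit and 0.05% parasitemia final, kept at 37 C, 5% CO2; luminescence loss indicates inhibition.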
# HCV inhibitor – inhibitors of hepatitis C virus infection. Huh7.5.1 HCVcc-Cre infection, luciferase reporter, 44 h. Potency, µM (top dose mostly 41.8 µM), inactives show at the top dose activity change, negative = inhibition, usual class: inhibitors. hit rate 3.4% among 340,000; further: potency means the concentration at half of the fitted maximal effect
#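 Antiviral activity was scored by luciferase reporter output from cells infected with HCVcc-Cre (~0.5 moi) in presence of compound, 44 h infection period, cells seeded 1,000/well 4 h prior.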
# HCMV antiviral – human cytomegalovirus inhibition; activity change, negative = inhibition, % at 57.5 µM; hit rate 4.5% among 410,000; HFF cells, HCMV-luciferase reporter, 72 h; active compounds read low; AID 1259415; in the data active means activity change below about -60%; inconclusive means no clear call, values can overlap the other calls; inactive means above about -39%
#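 After 16 h attachment at 37C, HFF cells received test compound and HCMV-luciferase (1 PFU/cell); reporter luminescence read 72 h later, data normalized against buffer-only and known inhibitor Salinomycin.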
# * = called active by the depositor; ? = inconclusive; . = not tested or not shown. Unless noted, the call rests on the fitted dose curve; in most records, active means well fitted inhibition curve with a large enough effect; inconclusive means small, poorly fitted or top-dose-only effect, or another doubt; inactive means no such curve, though single readings can be large or run the other way. On the % scale 0 is the no-effect control and ±100 the full control effect.
SMILES,Pf growth 48h,Pf growth 96h,HCV inhibitor,HCMV antiviral
O=C(O)C12C3CCC(O3)C1(C(=O)O)C1CCC2O1 (stereo not drawn),.,.,11.9%,-11.7
CC1Oc2ccccc2OC1C(=O)Nc1ccccn1 (stereo not drawn),5.86µM*,10.2%,-0.6%,14.3
CCC1Oc2ccc(C)cc2N(CC(=O)NCCc2ccccc2)C1=O (stereo not drawn),.,.,.,-35.2
CC1CCc2nc3ccccc3c(C(=O)OCC(=O)NC3CCS(=O)(=O)C3)c2C1 (stereo not drawn),-32.2%,?,10µM*,-16.6
COc1ccc(NC(=O)c2cc(S(=O)(=O)N3CCCCC3)cn2C)cc1Cl,.,.,.,-5.7
Cc1cc(C)c(S(=O)(=O)NCC(c2ccco2)N2CCOCC2)c(C)c1 (stereo not drawn),.,.,.,-2.9
Cc1cccc(NC(=O)Cn2nnc(-c3nc(-c4ccncc4)no3)c2N)c1,.,.,.,5.5
CCOc1ccccc1NC(=O)CN(c1ccc(OC)cc1)S(=O)(=O)c1c(C)noc1C,9.28µM*,?,?,-38.8
Cc1ccccc1C(=O)N1CCN(c2ccc(NC(=O)c3ccco3)cc2Cl)CC1,3.29µM*,1.3%,11.2µM*,10.1
CC[C@H]1OC(=O)[C@H](C)C(=O)[C@H](C)[C@@H](OC2O[C@H](C)C[C@H](N(C)C)[C@@H]2O)[C@@](C)(OC)C[C@@H](C)C(=O)[C@@H](C)C2N(CCCCn3cnc(-c4cccnc4)c3)C(=O)O[C@@]21C (stereo partly drawn),?,13.5µM*,.,.
Cc1cccc(C)c1NC(=O)CN1CCN(CC(=O)NCC2(N3CCCCC3)CCCCC2)CC1,?,1.9%,4.9%,-24.6
Cc1cccc(Cn2nnc3ccccc32)c1O,?,?,-21.5%,-21.0
O=C(N/N=C\c1ccc(Cl)s1)C1COc2ccccc2O1 (stereo not drawn),2.2%,4.5%,-28.4%,-30.9
COc1cc2ncnc(NCc3ccco3)c2cc1OC,?,?,-7.4%,-8.2
OC(CNC1CCCCC1)CNC1CCCCC1,?,?,?,-23.3
CCOc1ccc(N(CC(=O)NCc2ccccc2Cl)S(=O)(=O)c2c(C)noc2C)cc1,13.1µM*,?,-11.8%,19.9
CN(CC(=O)Nc1ccc(S(=O)(=O)N2CCCC2)cc1)Cc1c(F)cccc1Cl,-21.4%,13.1µM*,?,-70.2*
COc1ccc(-c2[nH]c(-c3cc(OC)c4c(c3)OCO4)nc2-c2ccccc2)cc1,4.15µM*,?,?,-71.0*
O=C(Nc1ccccn1)c1cccc(S(=O)(=O)N2CCCc3ccccc32)c1,7.38µM*,10.4µM*,?,?
O=C(COc1ccc2oc3c(c2c1)CCCC3)Nc1ccc(Cl)cc1,.,.,.,-30.7
Cc1cc(-c2ccc(C)c(S(=O)(=O)NCCCN3CCCCCC3)c2)on1,14.7µM*,?,-12.7%,-5.4
CCOC(=O)c1c(C)c(C(=O)Nc2cc(OC)ccc2OC)c(C)n1CC,?,4.3%,?,36.8
O=S(=O)(c1cccs1)N1CCC(CO)(Cc2ccc(Cl)cc2)CC1,25.2%,0.738µM*,?,21.4
Cc1cc(=O)[nH]c(SCC(=O)N2CCN(C(c3ccccc3)c3ccccc3)CC2)n1,13.1µM*,-7.7%,?,-12.6
Cc1c(CCNC(=O)c2ccc(C(C)(C)C)cc2)sc2nc(-c3ccc(F)cc3)nn12,.,.,.,-31.3
SMILES,Pf growth 48h,Pf growth 96h,HCV inhibitor,HCMV antiviral
Cc1ccc(S(=O)(=O)Nc2cccc3c2CCCC3)cc1,11.7%,0.0%,-2.6%,-4.9
Cn1c(C(=O)N2CCC(C(=O)N3CCN(Cc4ccc5c(c4)OCO5)CC3)CC2)cc2sccc21,?,10.4µM*,?,-27.4
O=C(Oc1ccccc1)c1cccc2cccc(C(=O)Oc3ccccc3)c12,?,10.4µM*,?,-9.9
O=C(C[n+]1ccc(/C=N/O)cc1)NCc1ccccc1,-15.9%,-21.1%,12.9%,6.6
CN(C)C(=O)NC(Nc1cccc([N+](=O)[O-])c1)C(Cl)(Cl)Cl (stereo not drawn),?,20.0%,18.9%,-17.6
COC(=O)c1ccc(CSc2c(C(C)C)cnc3c2c(=O)n(C)c(=O)n3C)cc1,.,.,.,97.2
Cc1ccc(C(=O)COC(=O)C2C3C=CC(C3)C2C(=O)OCC(=O)c2ccc(C)c(C)c2)cc1C (stereo not drawn),?,1.17µM*,?,5.5
CCc1c(C)sc2c1CCN(Cc1ccc(F)cc1)C2c1ccccc1 (stereo not drawn),.,.,.,-98.1*
O=C(O)c1ccc(S(=O)(=O)NN=Cc2c[nH]c3ccccc23)cc1,.,.,.,6.7
CC(C)C[C@H]1CN=C(Nc2ccccc2)N1CCCC1CCCCC1,?,?,-15.4%,?
Cn1c(CNc2cccc(C(F)(F)F)c2)n[nH]c1=S,27.6%,?,8.5%,-0.5
COc1cc(CNc2ccc(N3CCN(C(C)=O)CC3)cc2)ccc1OCc1ccc(F)cc1,-15.6%,?,0.7%,-72.9*
CCC(=O)Oc1ccc2ccccc2c1CNC(=O)c1ccccc1,?,9.28µM*,?,-2.1
Cc1ccc(Cl)cc1N1CCN(C(=O)c2cn(CC(C)C)c(=O)c3c2c2ccccc2n3C)CC1,.,.,.,18.6
CCOC(=O)c1c(C)oc2nc(C)nc(N3CCN(c4cc(Cl)ccc4C)CC3)c12,.,.,.,-0.4
CCCC12CN3CC(C)(CN(C1)C3c1ccc(OC)cc1)C2=O (stereo not drawn),?,31.9%,4.3%,-15.4
CN(C)c1ccc(C(=O)OCc2ccccc2)cc1,.,57.5%,-15.9%,-22.1
CCOc1ccc(S(=O)(=O)NCc2nc3cccnc3n2Cc2ccccc2OC)cc1,.,.,.,-26.2
